This is a sample that favours compounds with a hit; in the whole collection about 5.9% have one here.
KB-3-1 tox = KB-3-1 parental cell cytotoxicity; KB-3-1 viability, CellTiter-Glo ATP luminescence, 72 h; Potency, µM (highest dose often 46.1 µM), actives largely listed as cytotoxic; 400,000 compounds, 1.4% hits; AID 1347075; note: % is set by controls: 0 for no effect and ±100 for the full control effect; nearly all actives have a fitted effect of over 60% in size
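Cytotoxicity in the drug-sensitive parental line KB-3-1 was scored as loss of CellTiter-Glo luminescence following 72 h incubation with compound. Values come from curve fitting of normalized concentration-response data.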
KB-V1 cytotox = kills drug-selected multidrug resistant KB-V1 cells | 400,000 compounds, 3.4% hits | KB-V1 MDR cells viability, CellTiter-Glo, 72 h | Potency, µM (series often up to 46.1 µM), usual class: cytotoxic; note: % is set by controls: 0 for no effect and ±100 for the full control effect; nearly all actives have a fitted effect of over 60% in size
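KB-V1 MDR subline cells in DMEM (phenol-red free, 10% FBS) exposed to compounds in qHTS concentration series for 72 h at 37 degrees C. Viability read by CellTiter-Glo luminescence; concentration-effect curves fitted after normalization and correction.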
S2 tox = reduces viability in counter-screen for ATXN expression inhibitors. S2 cells (HEK-293 line with an ATXN2-luciferase reporter) viability, CellTiter-Fluor protease fluorescence, 24 h. Potency, µM (series often up to 56.7 µM), usual class: cytotoxic. 400,000 compounds, 0.49% hits; note: nearly all actives have a fitted effect of over 40% in size
ATXN2 expr inh = ATXN2 expression inhibition | Potency, µM (top dose mostly 57 µM), for inactives: top-dose activity change, negative = inhibition, usual class: inhibitors | 360,000 compounds, 0.72% hits | AID 1745845 | HEK-293 ATXN2-luciferase reporter, luminescence, 24 h; note: % is set by controls: 0 for no effect and ±100 for the full control effect; nearly all actives have a fitted effect of over 55% in size
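ATXN2-luciferase reporter cells (luciferase flanked by upstream and downstream ATXN2 gene portions) were treated 24 h at 37 °C with compounds at up to 57 uM. SteadyGlo luminescence gave expression; GF-AFC fluorescence gave viability.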
HepG2 viability = counter-screen for TGF-b inhibitors: cytotoxicity in HepG2 cells; HepG2 CAGA-GFP viability, ATP luminescence, 18 h; Potency, µM (highest dose often 46.1 µM), without a hit: at the top dose activity change, negative = cytotoxicity, usual class: cytotoxic; 410,000 compounds, 0.76% hits
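HepG2 CAGA-GFP cells (1000/well, DMEM with 1% FBS) received compound, then TGF-beta at 500 pg/mL final, and were incubated 18 hours at 37 degrees C. Viability was read by CellTiter-Glo luminescence. Media-only wells were set as complete cell-killing and DMSO as no toxicity.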
TGFb SMAD3 inh = TGF-b pathway inhibition | HepG2 CAGA-GFP TGF-b/SMAD3 reporter, GFP fluorescence, 18 h; TGF-beta stimulated, 500 pg/mL final | Potency, µM (highest dose often 46.1 µM), inactives show top-dose activity, negative = inhibition, actives largely listed as inhibitors | 410,000 compounds, 1.2% hits | AID 588855; note: % is set by controls: 0 for no effect and ±100 for the full control effect; nearly all actives have a fitted effect of over 65% in size
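GFP signal (ex488/em500-530) from TGF-beta-stimulated HEPG2 CAGA-GFP cells, 500 pg/mL final, 18 h at 37 degrees C in DMEM plus 1% FBS, normalized to unstimulated and DMSO-stimulated controls.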
The depositor's hits bear a star; i = inactive; ? = inconclusive; . = not tested or not shown; ! = not confirmed by another sample; [ ] = remark or other dose. Calls come from the whole dose curve; as a rule, active = well fitted curve in the direction sought with a large enough effect; inconclusive = small, poorly fitted or top-dose-only effect, or another doubt; inactive = no such curve, though single readings can be large; an effect the other way counts as inactive or inconclusive. Potency is the fitted concentration of half-maximal effect.

SMILES	KB-3-1 tox	KB-V1 cytotox	S2 tox	ATXN2 expr inh	HepG2 viability	TGFb SMAD3 inh
CC1c2cc3c(cc2CCN1C(=O)c1cccc(Cl)c1)OCCCO3 (stereo not given)	?	5.8µM*	i	.	-26.7%	?
Cc1ccc(C(C)CCN2CCOc3ccc(CN4CCOCC4)cc3C2)o1 (stereo not given)	.	.	i	.	.	.
Cc1onc(-c2ccccc2)c1CNS(=O)(=O)c1ccccc1	i	i	i	-19.7%	11.2µM*	0.0%
Cn1c(=O)c2c(nc(Br)n2Cc2ccc3ccccc3c2)n(C)c1=O	7.31µM*	2.59µM*	i	-23.7%	-8.1%	-9.4%
Cc1cc(O)c2c(C)c(CC(=O)NCc3ccccc3Cl)c(=O)oc2c1	i	i	i	3.1%	-7.5%	-4.2%
CC1(C)CCC2=C(O1)c1ccccc1C(=O)C2=O	?	?	.	27.3µM*	3.98µM*	3.16µM*
COc1ccc(OC)c(COC(=O)c2cc([N+](=O)[O-])ccc2N2CCOCC2)c1	5.17µM*	?	i	-31.3%	5.1%	1.5%
CCc1cccc(NC(=O)c2c(N3CCCC3=O)c3cc(C)ccc3n2C)c1	?	18.4µM*	i	-34.8%	-36.8%	?
Cc1ccccc1C(=O)NC1(C(F)(F)F)C(=O)Nc2c1c(=O)[nH]c(=O)n2-c1ccc(F)cc1 (stereo not given)	i	i	i	6.9%	6.7%	19.8%
N#C/C(=C\c1ccc(N2CCOCC2)o1)c1ccccc1	i	?	i	186.9%	-55.4%	?
CCc1c(C)nc(SCCOc2ccc(OC)cc2)[nH]c1=O	i	i	i	2.7%	0.316µM*	3.9%
CCCCOC(=O)c1ccc(NC(=O)c2ccc3c(c2)CCN3S(=O)(=O)c2ccccc2)cc1	.	.	.	.	-11.4%	-1.4%
Cc1ccc(CN2CCOc3ccc(C(C)(O)COc4ccccc4)cc3C2)o1 (stereo not given)	.	.	i	.	.	.
CCOc1ccc(-c2cccc(NS(=O)(=O)c3c(C)cc(C)cc3C)c2)nn1	i	?	?	?	-36.7%	20µM*
COc1cccc(CN2C(=O)C3(SCC(=O)N3c3ccc(C)c(Cl)c3)c3ccccc32)c1 (stereo not given)	13µM*	13µM*	i	11.8%	-4.4%	4.9%
CO[C@@H]1[C@@H](OC2OC(C)C(OC3CC(C)(O)C(OC(=O)CC(C)C)C(C)O3)C(N(C)C)C2O)[C@@H](CC=O)C[C@@H](C)C(=O)/C=C\C2O[C@H]2C[C@@H](C)OC(=O)C[C@H]1OC(C)=O (stereo not given in full)	i	i	.	.	2.0%	?
N#Cc1ccccc1Cn1c(=O)n(-c2cccc(C(F)(F)F)c2)c(=O)c2sccc21	.	.	.	.	4.5%	-1.6%
Cc1ccc(-c2nc(C)c(CCNC(=O)C(=O)Nc3ccc(C)c(Cl)c3)s2)cc1	i	i	i	3.3%	-3.1%	2.8%
CC1Oc2ccccc2N(CC(=O)Nc2ccc3c(c2)OCCO3)C1=O (stereo not given)	i	16.4µM*	i	17.3%	7.0%	-3.9%
C[C@@H]1CN([C@H](C)CO)S(=O)(=O)c2ccc(C#Cc3ccccc3F)cc2O[C@H]1CN(C)C(=O)c1ccc2c(c1)OCO2	?	?	12.6µM*	?	-29.5%	?
Cc1ccc(CN2CCC(NC(=O)c3ccccc3)CC2)cc1	i	i	i	-29.2%	-18.7%	-10.7%
N=c1c2c(-c3ccccc3)c(-c3ccccc3)oc2ncn1CCCN1CCOCC1	?	23.1µM*	?	?	-58.0%	-28.9%
CCc1nc2ccc(C(=O)N(C)CCN(C)C)cn2c1N(CC)C(=O)NCCc1ccccc1	i	i	i	6.3%	-37.5%	2.1%
Cc1cc2cc(CN(CC3CCCO3)C(=S)Nc3ccccc3)c(=O)[nH]c2cc1C (stereo not given)	7.31µM*	i	?	-29.2%	-17.2%	?
Cc1cccc(NC(NC(=O)c2ccccc2[N+](=O)[O-])C(Cl)(Cl)Cl)c1 (stereo not given)	i	23.1µM*	?	2.1%	-1.2%	11.2%
SMILES	KB-3-1 tox	KB-V1 cytotox	S2 tox	ATXN2 expr inh	HepG2 viability	TGFb SMAD3 inh
CC(C)[C@H]1c2ccc(F)cc2CC[C@@]1(CCN(C)CCCc1nc2ccccc2[nH]1)OC(=O)C1CC1	?	20.6µM*	.	.	-108.7%	11.2µM*
CCC(C)(C(=O)NC1CCCCC1)N(Cc1ccco1)C(=O)c1ccc2c(c1)OCO2 (stereo not given)	i	11.6µM*	?	-8.4%	-4.8%	-1.8%
CCOC(=O)Cn1c(CN2CCN(c3ccc(OC)cc3)CC2)nc2c1c(=O)[nH]c(=O)n2C	.	.	.	.	2.0%	2.5%
Cc1oc2ncn(C)c(=O)c2c1C(=O)NCc1ccc(Cl)cc1	i	i	i	12.0%	10.6%	9.7%
CC1(C)CC(=O)C2=C(C1)Oc1nc3ccccc3cc1C2C(C#N)C#N (stereo not given)	20.6µM*	?	?	-10.1%	-16.5%	11.2µM*
O=C(N/N=C/c1ccccc1)NC1CCCCC1	i	16.4µM*	i	66.8%	-13.5%	-0.8%
COc1cc2c(Oc3ccc(NC(=O)C4(C(=O)Nc5ccc(F)cc5)CC4)cc3F)ccnc2cc1OCCCN1CCOCC1	.	.	.	27.3µM*	.	.
COc1ccc(C(=O)N2CCOc3ccc(CN4CCN(c5ccccn5)CC4)cc3C2)o1	.	.	i	.	.	.
Cc1ccc2[nH]c(=O)c(CN(Cc3ccccc3)Cc3nnnn3Cc3ccco3)cc2c1	i	i	.	.	0.0%	10.0%
COC(=O)c1ccc(NC(=O)C(=O)N2CCN(C(=S)Nc3ccc(OC)cc3)CC2)cc1	i	20.6µM*	i	-7.8%	-2.4%	-16.2%
Cc1cccc(NCc2nc3ccccc3n2C)c1	i	?	i	71.0%	-21.7%	25.4%
Cc1ccc(NC(/C=C/N(C)C)=C/C(=O)C(F)(F)F)c(C)c1	i	i	i	-28.3%	-3.3%	20µM*
CC(=O)N(C1=C(N2CCOCC2)C(=O)c2ccccc2C1=O)c1ccc(C(=O)O)cc1	i	i	?	.	-20.2%	-25.0%
CNC(=O)c1ccc(C)c(-n2c(C)cc(OCc3ccc(F)cc3F)c(Br)c2=O)c1	.	.	.	0.9%	.	.
O=S(=O)(Nc1ccc(F)cc1F)c1ccc(Br)s1	i	i	i	-7.8%	-2.2%	0.0%
COC(=O)c1[nH]c2ccc(Br)cc2c1NC(=O)CN1CCN(C2CCCCC2)CC1	?	?	35.5µM*	17.8µM*	-116.9%	?
CCN(c1ccc(Cl)cc1)S(=O)(=O)c1nnc(NC(=O)C2CCCCC2)s1	.	.	.	.	5.4%	0.1%
CCOC(=O)COc1ccccc1/C=C\[N+](=O)[O-]	9.2µM*	14.6µM*	.	?	8.91µM*	5.62µM*
Cc1cccc(N2CCN(C(=O)c3ccc(NC(=O)c4nsc5ccccc45)cc3)CC2)c1C	.	.	.	.	-24.0%	-2.2%
CNS(=O)(=O)c1cn(CC(=O)Nc2ccc(F)cc2F)cc1S(=O)(=O)NC	i	i	.	.	-0.3%	0.0%

Assay outcomes from PubChem.
